For eight molecules, outcome and Potency results are on record in PubChem BioAssay (Tox21).

Assay [1] is described as follows: qHTS assay to identify small molecule agonists of the sonic hedgehog signaling (Shh) pathway (AID 1259368; calls by dose curve;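 further: NIH/3T3-derived 3T3Gli1-Luc cells carrying a stable Gli1-driven firefly luciferase reporter; series mostly up to about 92 µM; nearly all actives have a fitted effect of over 15% in size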). The essentials:
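Cells of a mouse NIH/3T3 clone stably expressing luciferase under the Gli1 transcriptional response element are exposed to test chemicals for 24 hr at 37 C. Pathway activation is detected as a rise in luminescence.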

Assay [2] can be described thus: qHTS assay to identify small molecule antagonists of the sonic hedgehog signaling (Shh) pathway (AID 1259369; calls by dose curve; further: nearly all actives have a fitted effect of over 45% in size; further: potency means the concentration at half of the fitted maximal effect). Summed up: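 Cells are plated and held 4hr at 37 C, compounds (DMSO) are pinned in, conditioned medium is added to stimulate the pathway, and after 24hr luciferase reagent is added for 30min before luminescence is read.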
Background: Quantitative high-throughput screening tests each substance at several concentrations.

Assay [3] deals with Estrogen receptor beta (Homo sapiens) (UniProt Q92731). In words: qHTS assay to identify small molecule agonists of the estrogen receptor beta (ER-beta) signaling pathway (AID 1259377; active means well fitted activation curve with a large enough effect in the signal ratio in the repeat runs, not every such curve was filed as active; the % refers to the signal ratio). Summed up: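 In HEK293T cells bearing a UAS-beta-lactamase reporter under ER-beta control, DMSO-delivered compounds were incubated for 16 hr at 37C. Activity was detected as fluorescence 2 hours after LiveBLAzer B/G FRET substrate addition.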

A short description of assay [4]: qHTS assay to identify small molecule agonists of the androgen receptor (AR) signaling pathway in the presence of an antagonist - cell viability counter screen (AID 1259379). Further: nearly all actives have a fitted effect of over 25% in size. Further: potency means the concentration at half of the fitted maximal effect. The essentials: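 Cytotoxicity is assessed by CellTiter-Fluor in MDA-kb2 cells carrying an MMTV-driven luciferase reporter. Cells receive 3.0uM nilutamide plus compounds at 15 concentrations and incubate 16 hr at 37C without CO2 before fluorescence reading.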

Assay [5] can be described thus: qHTS assay to identify small molecule agonists of the estrogen receptor beta (ER-beta) signaling pathway - cell viability counter screen (AID 1259380). Further: nearly all actives have a fitted effect of over 30% in size. Further: potency means the concentration at half of the fitted maximal effect. The essentials:
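Cytotoxicity is measured in parallel with the reporter screen: after 16 hr compound exposure at 37C and a 2 hr LiveBLAzer step, CellTiter-Glo is added to the same ER-beta-UAS-bla HEK293T wells and luminescence read after 30 min.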

Assay [6] in a line: qHTS assay to identify small molecule antagonists of the estrogen receptor beta (ER-beta) signaling pathway - cell viability counter screen (AID 1259382).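 Further: HEK293T cells carrying ER-beta-UAS-bla reporter stimulated with estradiol; series mostly up to about 92 µM; nearly all actives have a fitted effect of over 55% in size.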 Summed up: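 Cytotoxicity counter screen multiplexed with the beta-lactamase antagonist assay: GripTite HEK293T ER-beta-bla cells were treated 16 hr with test chemicals in the presence of 1nM 17-beta-estradiol, and viability was measured by CellTiter-Glo.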

In assay [7] the target is Estrogen receptor (Homo sapiens) (UniProt P03372). The assay is described as follows: qHTS assay to identify small molecule agonists of the estrogen receptor alpha (ER-alpha) signaling pathway in the presence of an antagonist (AID 1259383; calls by dose curve; further: top concentration of the series differs between compounds; nearly all actives have a fitted effect of over 15% in size). Summed up: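 Agonist-mode confirmation in the presence of the ER antagonist ICI-182,780 at 10.0nM final. Breast-derived VM7Luc4E2 reporter cells were exposed to compounds for 22hr, and ERE-driven luciferase was quantified by luminescence.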

Assay [8] is described as follows: qHTS assay to identify small molecule agonists of the estrogen receptor alpha (ER-alpha) signaling pathway in the presence of an antagonist - cell viability counter screen (AID 1259386).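 Further: cells exposed to compounds for 22 h at 37 °C before the viability read; nearly all actives have a fitted effect of over 30% in size.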 Further: potency means the concentration at half of the fitted maximal effect. The essentials:
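Cytotoxicity was measured in parallel with the ERE-luciferase agonist screen, in the same wells. The cells were VM7Luc4E2, which endogenously express ER-alpha, and treatment was with compounds plus 10.0nM ICI-182,780 for 22hr.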

Assay [9] concerns the target Progesterone receptor (Homo sapiens) (UniProt P06401). In words: qHTS assay to identify small molecule agonists of the progesterone receptor (PR) signaling pathway (AID 1346784; calls by dose curve; further: nearly all actives have a fitted effect of over 30% in size). The essentials: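 Using charcoal-stripped serum (2%) to limit endogenous steroids, PR-UAS-bla HEK 293T cells received compounds for 16 hr at 37C after 6 hr plating; beta-lactamase FRET fluorescence was recorded following 2 hr substrate loading at room temperature.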

The target is the same in assay [10]. The assay is described as follows: qHTS assay to identify small molecule antagonists of the progesterone receptor (PR) signaling pathway (AID 1346795; active means well fitted inhibition curve with a large enough effect in the signal ratio in the repeat runs, not every such curve was filed as active; the % refers to the signal ratio). Summed up:
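Inhibition of R5020-induced (1 nM final) beta-lactamase reporter signal in PR-UAS-bla HEK293T cells was scored by FRET fluorescence after overnight (16 hr) compound treatment.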

Assay [11] can be described thus: qHTS assay to identify small molecule antagonists of the progesterone receptor (PR) signaling pathway - cell viability counter screen (AID 1346798). Further: series mostly up to about 92 µM; nearly all actives have a fitted effect of over 50% in size. Summed up: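 ATP content as viability readout: CellTiter-Glo luminescence, 30 min room temperature, in PR-UAS-bla HEK293T cells after 16 hr compound/R5020 treatment at 37C and 5% CO2.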
Assay [12] in a line: qHTS assay to identify small molecule agonists of the progesterone receptor (PR) signaling pathway - cell viability counter screen (AID 1346799; calls by dose curve; further: nearly all actives have a fitted effect of over 45% in size). Summed up: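 Cytotoxicity in PR-bla HEK293T cells: 16 h compound, 37C; CellTiter-Glo added post-FRET read; luminescence after 30 min RT.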
Assay [13] can be described thus: qHTS assay to identify small molecule agonists of the TGF-beta/Smad signaling pathway - cell viability counter screen (AID 1346829). Further: top concentration of the series differs between compounds; nearly all actives have a fitted effect of over 45% in size. Summed up:
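Here the cytotoxicity of library compounds is measured in SBE-bla HEK 293T cells treated for 5 hr, using CellTiter-Glo added to wells already read for the beta-lactamase reporter.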

The nature of assay [14]: qHTS assay to identify small molecule agonists of the TGF-beta/Smad signaling pathway (AID 1346859; active means well fitted activation curve with a large enough effect in the signal ratio in the repeat runs, not every such curve was filed as active; the % refers to the signal ratio; further: series mostly up to about 77 µM). The essentials: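 Stable Smad binding element-beta-lactamase HEK 293T cells; 5 hr compound exposure at 37 C under 5% CO2; 2 hr room-temperature substrate step; fluorescence excited at 405 nm, collected at 460 nm and 530 nm.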
The target of assay [15] is Thyrotropin-releasing hormone receptor (Homo sapiens) (UniProt P34981). In words: qHTS assay to identify small molecule antagonists of the thyrotropin-releasing hormone receptor (TRHR) signaling pathway (AID 1346877; active means well fitted inhibition curve with a large enough effect in the repeat runs, not every such curve was filed as active; further: series mostly up to about 51 µM). The essentials:
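Antagonism is measured as suppression of the calcium response to 1 nM TRH in TRHR-HEK293 cells that have been dye-loaded for 2 h at 37 °C after overnight plating. Each compound is tested at 15 concentrations in triplicate.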

The target in assay [16] is Androgen receptor (Homo sapiens) (UniProt P10275). In words: qHTS assay to identify small molecule agonists of the androgen receptor (AR) signaling pathway in the presence of an antagonist (AID 1259381; calls by dose curve; further: nearly all actives have a fitted effect of over 15% in size). The essentials: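 Agonist-mode confirmation screen: human MDA-kb2 cells stably expressing luciferase under an MMTV promoter bearing AR and GR response elements, co-treated with 3.0uM nilutamide (final). Luminescence measured after 16hr compound incubation.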

Assay [17] in a line: qHTS assay to identify small molecule agonists or antagonists of the thyroid stimulating hormone receptor (TSHR) signaling pathway - wild type cell line counter screen (AID 1259384; calls by dose curve). Summed up:
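Counter screen in untransfected Hek293: compounds (15-point titration, triplicate) plus phosphodiesterase inhibitor Ro20-1724 added after 18 h plating; 30 min RT. Intracellular cAMP via competitive d2/cryptate immunoassay, 1 h incubation.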

Assay [18] addresses Thyrotropin receptor (Homo sapiens) (UniProt P16473). The assay is described as follows: qHTS assay to identify small molecule antagonists of the thyroid stimulating hormone receptor (TSHR) signaling pathway (AID 1259385; calls by dose curve; further: nearly all actives have a fitted effect of over 20% in size). The essentials:
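Antagonist mode: compound-treated TSHR-expressing HEK293 cells were stimulated with 1.5 ng/mL TSH (final) in presence of Ro20-1724 for 30 min at RT. HTRF cAMP detection after 1 h; each compound tested at 15 concentrations, triplicate.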

Assay [19] is described as follows: qHTS assay to identify small molecule antagonists of the TGF-beta/Smad signaling pathway - cell viability counter screen (AID 1346824). Further: nearly all actives have a fitted effect of over 50% in size. Summed up: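 Cytotoxicity counter-screen run in the same wells as the beta-lactamase Smad reporter read: CellTiter-Glo luminescence after 30 min at room temperature. HEK 293T SBE-bla cells had 5 hr compound exposure at 37 C with TGF-beta1 (0.25 ng/mL stock).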

“And” between values parts separate entries of the source, which are not always exact repeats. Equal values may be shown once. Results filed as inconclusive are left out. Where a structure was tested more than once in an assay, its records may differ in their call. The source made the active and inactive calls. Unless noted, the call rests on the fitted dose curve; in most records, active means well fitted curve in the direction sought with a large enough effect in the repeat runs; inconclusive means weak or mixed curves; inactive means no such curve, though single readings can be large; an effect the other way counts as inactive or inconclusive.

Chain of Estrogen receptor beta (Homo sapiens) (Q92731 whole entry, looked up): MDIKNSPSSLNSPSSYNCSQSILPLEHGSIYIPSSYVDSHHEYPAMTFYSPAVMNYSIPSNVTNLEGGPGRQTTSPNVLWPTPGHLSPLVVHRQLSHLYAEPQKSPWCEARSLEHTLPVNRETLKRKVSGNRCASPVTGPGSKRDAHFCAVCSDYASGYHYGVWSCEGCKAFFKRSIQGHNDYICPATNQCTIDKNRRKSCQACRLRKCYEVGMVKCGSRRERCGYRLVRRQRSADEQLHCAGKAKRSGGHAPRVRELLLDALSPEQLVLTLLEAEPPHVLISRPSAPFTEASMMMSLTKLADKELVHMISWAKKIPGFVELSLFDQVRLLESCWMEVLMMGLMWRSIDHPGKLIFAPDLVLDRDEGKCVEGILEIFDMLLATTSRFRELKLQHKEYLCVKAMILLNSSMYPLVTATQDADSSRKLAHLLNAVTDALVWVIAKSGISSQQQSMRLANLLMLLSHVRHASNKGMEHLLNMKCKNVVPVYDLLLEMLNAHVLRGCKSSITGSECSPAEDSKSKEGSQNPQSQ
Chain of Estrogen receptor (Homo sapiens) (P03372 whole entry, looked up): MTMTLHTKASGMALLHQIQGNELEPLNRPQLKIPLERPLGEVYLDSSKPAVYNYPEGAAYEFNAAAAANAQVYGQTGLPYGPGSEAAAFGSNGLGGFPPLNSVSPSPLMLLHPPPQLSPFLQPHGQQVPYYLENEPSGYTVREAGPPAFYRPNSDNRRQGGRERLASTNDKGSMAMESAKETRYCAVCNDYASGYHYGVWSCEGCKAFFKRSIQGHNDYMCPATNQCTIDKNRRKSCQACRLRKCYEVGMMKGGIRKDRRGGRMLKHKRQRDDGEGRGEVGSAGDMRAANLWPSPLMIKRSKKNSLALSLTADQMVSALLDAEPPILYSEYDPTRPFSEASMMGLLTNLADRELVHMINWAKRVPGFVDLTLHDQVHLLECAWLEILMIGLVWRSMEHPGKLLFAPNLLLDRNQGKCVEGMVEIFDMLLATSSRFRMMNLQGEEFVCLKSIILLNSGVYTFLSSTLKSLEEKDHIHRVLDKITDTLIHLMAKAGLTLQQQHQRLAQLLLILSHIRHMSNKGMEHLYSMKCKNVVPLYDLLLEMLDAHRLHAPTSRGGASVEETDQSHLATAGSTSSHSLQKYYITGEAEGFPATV
Chain of Progesterone receptor (Homo sapiens) (P06401 whole entry, looked up): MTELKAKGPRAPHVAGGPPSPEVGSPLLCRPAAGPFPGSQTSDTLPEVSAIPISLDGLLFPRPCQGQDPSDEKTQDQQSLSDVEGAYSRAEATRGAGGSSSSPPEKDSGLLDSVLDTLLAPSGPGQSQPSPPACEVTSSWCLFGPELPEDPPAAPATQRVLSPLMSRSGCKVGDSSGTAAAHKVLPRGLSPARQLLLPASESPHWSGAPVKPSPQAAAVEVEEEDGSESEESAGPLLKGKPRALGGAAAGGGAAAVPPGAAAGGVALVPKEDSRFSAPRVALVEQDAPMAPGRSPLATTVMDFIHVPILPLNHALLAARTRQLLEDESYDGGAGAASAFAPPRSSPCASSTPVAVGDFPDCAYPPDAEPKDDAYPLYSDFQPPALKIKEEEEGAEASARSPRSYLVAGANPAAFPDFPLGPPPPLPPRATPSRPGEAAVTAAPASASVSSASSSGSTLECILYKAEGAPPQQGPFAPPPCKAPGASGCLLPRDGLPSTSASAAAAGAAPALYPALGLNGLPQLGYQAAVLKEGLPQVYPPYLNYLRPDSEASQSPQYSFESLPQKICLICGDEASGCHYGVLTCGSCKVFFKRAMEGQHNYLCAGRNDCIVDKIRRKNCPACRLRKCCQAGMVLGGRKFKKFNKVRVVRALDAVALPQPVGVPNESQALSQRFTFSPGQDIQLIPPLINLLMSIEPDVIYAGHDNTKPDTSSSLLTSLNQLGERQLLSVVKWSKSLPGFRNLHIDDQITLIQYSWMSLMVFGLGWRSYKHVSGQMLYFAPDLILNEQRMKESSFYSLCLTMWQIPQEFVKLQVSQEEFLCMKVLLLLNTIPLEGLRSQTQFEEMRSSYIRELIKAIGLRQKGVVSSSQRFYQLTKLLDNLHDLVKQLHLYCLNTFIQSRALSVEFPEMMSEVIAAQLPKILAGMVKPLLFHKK
Chain of Thyrotropin receptor (Homo sapiens) (P16473 whole entry, looked up): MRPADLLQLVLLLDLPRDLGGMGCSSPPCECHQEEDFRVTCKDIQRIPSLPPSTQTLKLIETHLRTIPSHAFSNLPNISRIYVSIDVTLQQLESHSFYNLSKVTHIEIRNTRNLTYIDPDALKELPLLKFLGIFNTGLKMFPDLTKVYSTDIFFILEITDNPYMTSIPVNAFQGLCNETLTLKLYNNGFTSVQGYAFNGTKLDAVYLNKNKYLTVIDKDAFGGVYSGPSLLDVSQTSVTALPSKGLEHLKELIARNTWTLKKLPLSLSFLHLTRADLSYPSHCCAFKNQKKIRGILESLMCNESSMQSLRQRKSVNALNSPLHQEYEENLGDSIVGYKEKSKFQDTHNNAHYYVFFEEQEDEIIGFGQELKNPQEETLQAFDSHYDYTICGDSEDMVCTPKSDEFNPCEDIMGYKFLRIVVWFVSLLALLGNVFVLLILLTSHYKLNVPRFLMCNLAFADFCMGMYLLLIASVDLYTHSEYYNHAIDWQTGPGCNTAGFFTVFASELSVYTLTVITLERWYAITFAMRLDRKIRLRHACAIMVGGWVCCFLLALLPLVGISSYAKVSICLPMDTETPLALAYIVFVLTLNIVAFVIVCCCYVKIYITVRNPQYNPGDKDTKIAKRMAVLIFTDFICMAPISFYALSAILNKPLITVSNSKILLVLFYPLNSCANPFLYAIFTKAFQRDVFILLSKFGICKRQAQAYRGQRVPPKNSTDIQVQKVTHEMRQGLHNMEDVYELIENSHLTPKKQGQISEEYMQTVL
Chain of Thyrotropin-releasing hormone receptor (Homo sapiens) (P34981 whole entry, looked up): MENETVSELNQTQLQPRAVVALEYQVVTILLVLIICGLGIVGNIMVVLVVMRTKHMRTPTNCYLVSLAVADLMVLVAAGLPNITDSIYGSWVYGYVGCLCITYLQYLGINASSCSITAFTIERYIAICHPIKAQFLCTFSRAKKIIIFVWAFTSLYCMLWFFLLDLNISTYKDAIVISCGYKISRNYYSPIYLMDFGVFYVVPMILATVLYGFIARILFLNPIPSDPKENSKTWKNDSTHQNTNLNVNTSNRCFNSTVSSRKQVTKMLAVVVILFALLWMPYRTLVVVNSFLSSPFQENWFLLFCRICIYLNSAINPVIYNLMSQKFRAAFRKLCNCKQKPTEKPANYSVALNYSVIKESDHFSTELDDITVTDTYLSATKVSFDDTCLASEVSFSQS
Chain of Androgen receptor (Homo sapiens) (P10275 whole entry, looked up): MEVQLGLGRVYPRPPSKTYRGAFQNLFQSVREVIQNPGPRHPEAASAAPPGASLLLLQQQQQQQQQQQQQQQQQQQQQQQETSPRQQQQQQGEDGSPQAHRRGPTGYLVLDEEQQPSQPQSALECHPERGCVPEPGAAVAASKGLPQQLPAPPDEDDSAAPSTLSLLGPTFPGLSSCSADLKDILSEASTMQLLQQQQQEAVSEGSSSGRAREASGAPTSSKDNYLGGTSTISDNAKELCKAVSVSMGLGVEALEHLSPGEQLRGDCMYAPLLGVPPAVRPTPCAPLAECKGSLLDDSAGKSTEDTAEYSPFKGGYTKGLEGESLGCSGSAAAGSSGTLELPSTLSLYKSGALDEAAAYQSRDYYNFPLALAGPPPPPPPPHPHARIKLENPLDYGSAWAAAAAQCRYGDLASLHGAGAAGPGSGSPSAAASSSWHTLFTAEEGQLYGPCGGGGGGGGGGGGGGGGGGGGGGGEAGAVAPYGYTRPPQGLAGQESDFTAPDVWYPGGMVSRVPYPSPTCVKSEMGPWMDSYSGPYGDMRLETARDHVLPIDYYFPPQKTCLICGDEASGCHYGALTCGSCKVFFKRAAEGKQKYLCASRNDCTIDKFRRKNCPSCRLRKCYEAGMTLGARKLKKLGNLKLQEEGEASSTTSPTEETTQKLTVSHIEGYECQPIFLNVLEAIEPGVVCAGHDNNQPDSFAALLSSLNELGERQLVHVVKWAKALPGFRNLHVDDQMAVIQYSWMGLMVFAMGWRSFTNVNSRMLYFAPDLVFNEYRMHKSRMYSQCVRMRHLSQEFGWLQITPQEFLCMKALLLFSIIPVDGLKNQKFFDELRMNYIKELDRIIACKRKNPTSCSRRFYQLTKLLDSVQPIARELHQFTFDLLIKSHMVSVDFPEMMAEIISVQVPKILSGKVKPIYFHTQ

As to `O=C(c1cc(O)c(O)c(O)c1)c1ccc(O)c(O)c1O`, the molecule was called inactive in assay [1], in assay [14] and in assay [15]. Further, the Potency was 34.4 µM (active) and inactive in [2]; 27.3 µM (active) in assay [4]; 34.3 µM (active) and 30.6 µM (active) in assay [8]. Further, the Potency entry in [3], in assay [5], in assay [6], in assay [7], in assay [9] and in assay [10] was “inactive” each time. Moreover, the Potency entry in [11], in assay [12] and in assay [13] was “inactive” in each case.

Consider `CC(C)(CO)COC(=O)C(C)(C)CO`, for which the result in [1], in assay [17], in [18], in [14] and in assay [15] was inactive. Further, the Potency entry in [2], in assay [3], in assay [4], in assay [5], in assay [16] and in assay [6] was “inactive” in each case. The Potency entry in assay [7], in assay [8], in assay [9], in [10], in assay [11] and in assay [19] was “inactive” each time. Further, the Potency entry in assay [13] is “inactive”.

On to `COC(=O)c1ccccc1O`, for which the call in assay [1], in assay [17], in assay [18], in assay [14] and in assay [15] was inactive. The Potency result in assay [2], in assay [3], in assay [4], in assay [5], in [6] and in assay [7] was “inactive” throughout. In addition, the Potency entry in [8], in assay [9], in [11], in assay [12], in assay [19] and in assay [13] was “inactive” each time.

Take `Clc1ccc(Cl)c(Cl)c1Cl`: the molecule was classed as inactive in assay [1], in [17], in assay [18], in assay [14] and in assay [15]. Besides, the Potency entry in assay [2], in [3], in [4], in assay [5], in [6] and in assay [8] was “inactive” each time. In addition, the Potency result in [9], in assay [10], in [11], in [12] and in assay [13] was “inactive” throughout.

In the case of `CCCCC/C=C\C/C=C\CCCCCCCC(=O)OC`, the result in assay [1], in [17], in assay [18] and in assay [14] was inactive. Further, the Potency result in assay [2] is “inactive and 24.3 µM (active)”; in assay [5] it was “inactive and 48.6 µM (active)”. The Potency result in assay [3], in assay [4], in assay [6], in assay [7], in assay [8] and in assay [9] was “inactive” each time. The Potency entry in assay [10], in assay [11], in [19] and in assay [13] was “inactive” throughout.

For the molecule `CCCCCCCCCCCCOCC1CO1` (stereo not drawn), the molecule was called inactive in assay [1], in assay [17], in assay [18], in assay [14] and in [15]. The Potency entry in [2], in assay [3], in assay [5], in [6], in [7] and in assay [8] was “inactive” each time. Moreover, the Potency entry in assay [9], in assay [10], in [11], in assay [12], in assay [19] and in assay [13] was “inactive” each time.

Regarding `Oc1c(Cl)cc(Cl)c(Cl)c1Cl`, the molecule was classed as inactive in [1], in assay [17], in assay [18], in assay [14] and in assay [15]. The Potency in [2] was 48.6 µM (active). Also, the Potency entry in assay [3], in assay [4], in assay [7], in assay [8], in assay [10] and in assay [11] was “inactive” throughout. The Potency result in [13] was “inactive”.

Regarding `NCCc1ccc(O)c(O)c1`, the molecule was classed as inactive in assay [1], in assay [14] and in assay [15]. Moreover, the Potency was 0.866 µM (active) in [2]; 54.6 µM (active) and inactive in assay [4]; 27.4 µM (active) and inactive in assay [8]. The Potency entry in assay [3], in assay [5], in assay [6], in assay [7], in assay [9] and in [10] was “inactive” in each case. Moreover, the Potency entry in assay [11], in assay [12], in [19] and in assay [13] was “inactive” in each case.
